Reference: PubChem BioAssay (Tox21)
Results filed as inconclusive are left out. The source made the active and inactive calls. Unless noted, calls come from the whole dose curve; as a rule, active = well fitted curve in the direction sought with a large enough effect in the repeat runs; inconclusive = weak or mixed curves; inactive = no such curve, though single readings can be large; an effect the other way counts as inactive or inconclusive.

Tests used:
[1] = biological target: Peroxisome proliferator-activated receptor gamma (Homo sapiens) (UniProt P37231); experiment: qHTS assay to identify small molecule agonists of the peroxisome proliferator-activated receptor gamma (PPARg) signaling pathway (AID 743094; active = well fitted activation curve with a large enough effect in the signal ratio in the repeat runs, not every such curve was filed as active; the % refers to the signal ratio)
Chain of Peroxisome proliferator-activated receptor gamma (Homo sapiens) (P37231 whole entry, looked up): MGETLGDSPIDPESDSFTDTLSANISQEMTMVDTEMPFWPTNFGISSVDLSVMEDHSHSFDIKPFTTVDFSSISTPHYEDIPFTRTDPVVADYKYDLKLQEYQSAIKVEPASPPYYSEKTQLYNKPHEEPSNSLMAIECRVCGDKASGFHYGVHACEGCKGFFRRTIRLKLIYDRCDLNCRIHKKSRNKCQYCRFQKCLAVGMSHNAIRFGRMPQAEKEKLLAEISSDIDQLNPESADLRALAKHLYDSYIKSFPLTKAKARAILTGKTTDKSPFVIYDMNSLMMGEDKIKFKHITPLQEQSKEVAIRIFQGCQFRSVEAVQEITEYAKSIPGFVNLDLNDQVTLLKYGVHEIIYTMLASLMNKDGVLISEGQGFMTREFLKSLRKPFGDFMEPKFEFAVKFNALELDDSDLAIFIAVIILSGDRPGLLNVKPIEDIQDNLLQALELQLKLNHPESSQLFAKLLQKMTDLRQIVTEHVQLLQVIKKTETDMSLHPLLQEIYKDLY
In short: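 Reporter activation was scored by fluorescence of cleaved LiveBLAzer B/G substrate (1 h, room temperature) in PPARg-bla HEK293H cells previously treated 17 h at 37C with DMSO-dissolved compounds.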

[2] = qHTS assay to identify small molecule antagonists of the peroxisome proliferator-activated receptor gamma (PPARg) signaling pathway - cell viability counter screen (AID 743194); details: Potency: co-treated with 50 nM rosiglitazone; note: nearly all actives have a fitted effect of over 55% in size
In short: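 Viability was measured as CellTiter-Glo luminescence in GeneBLAzer PPARg UAS-bla HEK293H cells. These cells had been exposed 17 h at 37 C to compounds together with rosiglitazone at 50 nM final, with the beta-lactamase readout taken in the same wells.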

[3] = qHTS assay for small molecule agonists of the antioxidant response element (ARE) signaling pathway (AID 743202; active = well fitted activation curve with a large enough effect in the signal ratio in the repeat runs, not every such curve was filed as active; the % refers to the signal ratio)
In short: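 Beta-lactamase reporter activity, read as fluorescence intensity, reflects ARE/Nrf2 pathway induction in HepG2 cells after 16 h compound exposure at 37 C; substrate loading was 2 h at room temperature.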

[4] = qHTS assay for small molecule agonists of the antioxidant response element (ARE) signaling pathway - cell viability counter screen (AID 743203; calls by dose curve; note: nearly all actives have a fitted effect of over 55% in size)
In short: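 Viability counter screen: stably transfected ARE-bla HepG2 line, 16 hrs compound exposure at 37C/5% CO2, ATP-based CellTiter-Glo luminescence measured in the reporter wells.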

[5] = qHTS assay for small molecule activators of the heat shock response signaling pathway - cell viability counter screen (AID 743209); note: nearly all actives have a fitted effect of over 50% in size
In short: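 Viability of HSE-bla HeLa cells is measured with CellTiter-Glo in the wells already used for the reporter read. Compound exposure lasts 5 h at 37 C, and luminescence is read after 30 min at room temperature.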

[6] = qHTS assay for small molecule activators of the heat shock response signaling pathway (AID 743210; active = well fitted activation curve with a large enough effect in the signal ratio in the repeat runs, with a control signal flat, not every such curve was filed as active; the % refers to the signal ratio;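 note: HeLa cells with beta-lactamase reporter driven by heat shock elements; series mostly up to about 63 µM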)
In short: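 Fluorescence from a cleaved B/G FRET substrate (2.5 h, room temp) reports HSE-driven beta-lactamase in HeLa cells treated 5 h at 37 C with DMSO-dissolved compounds.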

[7] = qHTS assay to identify small molecule agonists of the peroxisome proliferator-activated receptor delta (PPARd) signaling pathway - cell viability counter screen (AID 743211); note: nearly all actives have a fitted effect of over 55% in size
In short: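 In the same wells used for beta-lactamase reporter measurement, cytotoxicity is scored by CellTiter-Glo. HEK293H PPARd-bla cells receive compound for 17 h at 37C following a 5 h settling period.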

[8] = biological target: Peroxisome proliferator-activated receptor delta (Homo sapiens) (UniProt Q03181); experiment: qHTS assay to identify small molecule agonists of the peroxisome proliferator-activated receptor delta (PPARd) signaling pathway (AID 743212; calls by dose curve;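 note: HEK293H cells with PPARd UAS beta-lactamase reporter GeneBLAzer system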)
Chain of Peroxisome proliferator-activated receptor delta (Homo sapiens) (Q03181 whole entry, looked up): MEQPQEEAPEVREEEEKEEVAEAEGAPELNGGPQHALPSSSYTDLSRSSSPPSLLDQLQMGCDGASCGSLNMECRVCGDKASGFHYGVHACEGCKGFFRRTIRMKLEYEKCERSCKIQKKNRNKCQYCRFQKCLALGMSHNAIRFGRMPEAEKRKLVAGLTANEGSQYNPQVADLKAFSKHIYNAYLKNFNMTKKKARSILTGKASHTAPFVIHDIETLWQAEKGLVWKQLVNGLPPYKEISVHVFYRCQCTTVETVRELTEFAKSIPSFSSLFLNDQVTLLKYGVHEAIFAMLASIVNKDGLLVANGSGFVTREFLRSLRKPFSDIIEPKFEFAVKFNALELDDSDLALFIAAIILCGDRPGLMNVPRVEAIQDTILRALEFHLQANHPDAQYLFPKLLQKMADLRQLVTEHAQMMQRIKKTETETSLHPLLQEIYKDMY
In short: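 Steps: seed PPARd-bla HEK293H cells; incubate 5 h, 37 C, 5% CO2; add compounds in DMSO; incubate, 37 C; add LiveBLAzer B/G FRET substrate; hold 2 h at room temperature; measure fluorescence.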

[9] = qHTS assay to identify small molecule antagonists of the peroxisome proliferator-activated receptor delta (PPARd) signaling pathway - cell viability counter screen (AID 743213); note: nearly all actives have a fitted effect of over 50% in size
In short: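 HEK293H cells with the PPARd UAS-bla reporter, co-treated 17 h at 37 C with compounds and L165041 (300 nM final), were lysed with CellTiter-Glo. Luminescence indicated viable cell content.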

[10] = biological target: Peroxisome proliferator-activated receptor delta (Homo sapiens) (UniProt Q03181); experiment: qHTS assay to identify small molecule antagonists of the peroxisome proliferator-activated receptor delta (PPARd) signaling pathway (AID 743215; active = well fitted inhibition curve with a large enough effect in the signal ratio in the repeat runs, not every such curve was filed as active; the % refers to the signal ratio;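 note: cells stimulated with agonist L165041 at 300 nM final during compound exposure; series mostly up to about 62 µM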)
In short: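 Plated HEK293H PPARd-bla cells rested 5 h at 37 C and 5% CO2. Compound, then agonist L165041 at 300 nM final, was added; 17 h at 37 C followed. Substrate loading, 2 h room temperature, fluorescence measured.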

[11] = qHTS assay to identify small molecule agonists of the farnesoid-X-receptor (FXR) signaling pathway - cell viability counter screen (AID 743218); note: nearly all actives have a fitted effect of over 45% in size
In short: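 Viability of FXR-bla HEK 293T cells is measured by ATP-based CellTiter-Glo luminescence following 16 h compound treatment at 37 C and a prior 2 h room-temperature beta-lactamase substrate step.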

[12] = qHTS assay to identify small molecule antagonists of the farnesoid-X-receptor (FXR) signaling pathway - cell viability counter screen (AID 743221; active = well fitted cell-killing curve with a large enough effect in the repeat runs, not every such curve was filed as active; note: nearly all actives have a fitted effect of over 50% in size)
In short: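 Here viability was scored by luminescence after CellTiter-Glo addition to wells already read for beta-lactamase. Prior treatment: compound plus CDCA (50 uM final), 16 h, 37 C, HEK 293T FXR-bla cells.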

[13] = qHTS assay to identify small molecule agonists of the vitamin D receptor (VDR) signaling pathway - cell viability counter screen (AID 743224); note: series mostly up to about 63 µM; nearly all actives have a fitted effect of over 50% in size
In short: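 Compounds were pin-transferred onto VDR-bla cells plated 4 h earlier; following 16 h incubation at 37C, cell viability was quantified by CellTiter-Glo luminescence after 30 min at room temperature.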

[14] = qHTS assay to identify small molecule that activate the aryl hydrocarbon receptor (AhR) signaling pathway - cell viability counter screen (AID 743086);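 note: HepG2 liver cells carrying the AhR DRE luciferase reporter; series mostly up to about 70 µM; nearly all actives have a fitted effect of over 45% in size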
In short: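 Cytotoxicity counter screen: CellTiter-Fluor signal (30 min, 37 C) in 4000 HepG2 cells/well carrying the DRE-luciferase reporter, following 24 h compound exposure at 37 C.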

[15] = biological target: Peroxisome proliferator-activated receptor gamma (Homo sapiens) (UniProt P37231); experiment: qHTS assay to identify small molecule antagonists of the peroxisome proliferator-activated receptor gamma (PPARg) signaling pathway (AID 743191; calls by dose curve; note: series mostly up to about 63 µM; nearly all actives have a fitted effect of over 30% in size)
In short: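 Beta-lactamase reporter under UAS control in HEK293H PPARg-bla cells; compound treatment 17 h at 37C. Read-out: fluorescence intensity after 1 h room-temperature incubation with LiveBLAzer B/G FRET substrate.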

[16] = biological target: Vitamin D3 receptor (Homo sapiens) (UniProt P11473); experiment: qHTS assay to identify small molecule antagonists of the vitamin D receptor (VDR) signaling pathway (AID 743223; active = well fitted inhibition curve with a large enough effect in the signal ratio in the repeat runs, not every such curve was filed as active; the % refers to the signal ratio)
Chain of Vitamin D3 receptor (Homo sapiens) (P11473 whole entry, looked up): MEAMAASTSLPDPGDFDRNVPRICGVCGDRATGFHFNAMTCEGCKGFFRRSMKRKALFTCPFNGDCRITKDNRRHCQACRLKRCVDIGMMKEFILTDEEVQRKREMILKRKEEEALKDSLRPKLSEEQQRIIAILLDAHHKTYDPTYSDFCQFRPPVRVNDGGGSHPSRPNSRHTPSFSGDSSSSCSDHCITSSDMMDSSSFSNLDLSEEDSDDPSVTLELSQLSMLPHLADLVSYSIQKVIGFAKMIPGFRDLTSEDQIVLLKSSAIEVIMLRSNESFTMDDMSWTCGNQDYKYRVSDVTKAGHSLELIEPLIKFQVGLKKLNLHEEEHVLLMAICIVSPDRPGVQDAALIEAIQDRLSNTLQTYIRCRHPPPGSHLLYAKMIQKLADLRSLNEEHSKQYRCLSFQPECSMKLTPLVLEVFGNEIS
In short: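 Inhibition of agonist-driven VDR signalling is scored in VDR-bla cells: 3 nM final 1alpha,25-dihydroxyvitamin D3 plus compound, 16 h at 37C, then beta-lactamase detection by FRET substrate fluorescence after 2 h.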

[17] = biological target: Bile acid receptor (Homo sapiens) (UniProt Q96RI1); experiment: qHTS assay to identify small molecule antagonists of the farnesoid-X-receptor (FXR) signaling pathway (AID 743217; active = well fitted inhibition curve with a large enough effect in the signal ratio in the repeat runs, not every such curve was filed as active; the % refers to the signal ratio)
Chain of Bile acid receptor (Homo sapiens) (Q96RI1 whole entry, looked up): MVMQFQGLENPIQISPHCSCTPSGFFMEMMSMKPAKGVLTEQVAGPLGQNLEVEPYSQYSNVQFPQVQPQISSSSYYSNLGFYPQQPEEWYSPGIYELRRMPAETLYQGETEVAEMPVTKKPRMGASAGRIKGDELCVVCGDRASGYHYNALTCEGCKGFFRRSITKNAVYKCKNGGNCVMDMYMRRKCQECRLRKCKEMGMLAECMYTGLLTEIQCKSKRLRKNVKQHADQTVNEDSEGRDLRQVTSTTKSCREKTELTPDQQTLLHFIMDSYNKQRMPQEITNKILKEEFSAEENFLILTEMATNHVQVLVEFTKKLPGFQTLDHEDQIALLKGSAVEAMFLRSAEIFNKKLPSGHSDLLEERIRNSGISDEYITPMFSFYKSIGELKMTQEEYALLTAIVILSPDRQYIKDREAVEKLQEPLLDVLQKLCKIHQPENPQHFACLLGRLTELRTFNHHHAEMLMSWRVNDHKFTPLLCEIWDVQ
In short: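 Screen of the Tox21 10K library in quantitative HTS format using FXR-UAS-bla HEK 293T reporter cells. Agonist chenodeoxycholic acid, 50 uM final, added with compounds; 16 h incubation at 37 °C; beta-lactamase FRET fluorescence measured.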

[18] = biological target: Vitamin D3 receptor (Homo sapiens) (UniProt P11473); experiment: qHTS assay to identify small molecule agonists of the vitamin D receptor (VDR) signaling pathway (AID 743222; calls by dose curve)
In short: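 Fluorescence from cleaved LiveBLAzer B/G FRET substrate served as readout. VDR-bla cells had been treated 16 h at 37C with test compounds in DMSO, following a 4 h settling period, and substrate was loaded for 2 h at RT.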

[19] = biological target: Bile acid receptor (Homo sapiens) (UniProt Q96RI1); experiment: qHTS assay to identify small molecule agonists of the farnesoid-X-receptor (FXR) signaling pathway (AID 743220; active = well fitted activation curve with a large enough effect in the signal ratio in the repeat runs, not every such curve was filed as active; the % refers to the signal ratio)
In short: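 FXR-UAS-bla HEK 293T cells carrying a UAS-driven beta-lactamase reporter were plated for 5 h at 37C/5% CO2, then exposed to DMSO-dissolved Tox21 10K compounds for 16 h at 37C. A LiveBLAzer B/G FRET substrate was loaded for 2 h at room temperature before fluorescence reading.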

Measured: Potency

C[C@H](CN1CCOCC1)C(C(=O)N1CCCC1)(c1ccccc1)c1ccccc1
inactive: [1] | [2] | [3] | [4] | [5] | [6] | [7] | [8] | [9] | [10] | [11] | [12] | [13]

CS(=O)(=O)c1ccc(C(=O)C2C(=O)CCCC2=O)c(Cl)c1COCC(F)(F)F
inactive: [14] | [15] | [2] | [3] | [4] | [5] | [7] | [8] | [9] | [10] | [11] | [16] | [13]

ClCOCCl
inactive: [1] | [2] | [3] | [4] | [5] | [6] | [7] | [8] | [9] | [10] | [17] | [11] | [18] | [13]

CCC(C)C(C)(COC(N)=O)COC(N)=O (stereo unspecified)
inactive: [15] | [2] | [4] | [5] | [6] | [7] | [9] | [11] | [12] | [13]

Cc1ccc2cc(C)ccc2c1
inactive: [1] | [15] | [2] | [3] | [4] | [5] | [6] | [7] | [9] | [17] | [11] | [12] | [18] | [13]

C=C(Cl)CSC(=S)N(CC)CC
inactive: [14] | [1] | [2] | [4] | [7] | [8] | [9] | [17] | [11] | [19] | [12] | [18] | [16] | [13]

C1CN2CCC1CC2
inactive: [15] | [2] | [3] | [4] | [5] | [6] | [7] | [8] | [9] | [10] | [17] | [11] | [19] | [13]

ClCCN1CCCC1
inactive: [15] | [2] | [4] | [6] | [7] | [8] | [9] | [11] | [12] | [16] | [13]

CON(C)C(=O)Nc1ccc(Br)cc1
inactive: [14] | [2] | [3] | [4] | [5] | [6] | [7] | [8] | [9] | [10] | [11] | [19] | [12] | [18]

CCOC(=O)COc1ccc(Cl)cc1Cl
inactive: [14] | [2] | [3] | [4] | [5] | [7] | [8] | [9] | [11] | [12] | [13]

CCC(C)(C#N)N=NC(C)(C#N)CC (stereo unspecified)
inactive: [1] | [15] | [2] | [4] | [5] | [6] | [7] | [8] | [9] | [10] | [11] | [12] | [13]

Cc1ccc(-c2nc3ccc(C)cn3c2CC(=O)N(C)C)cc1
inactive: [1] | [15] | [2] | [4] | [5] | [7] | [9] | [12] | [16] | [13]
